From PubChem BioAssay AID651650 (Sanford-Burnham Center for Chemical Genomics, 2012)

What follows are molecules tested against Neuropilin-1 (Homo sapiens) (UniProt O14786) (assay: blockers of CendR peptide binding to NRP-1 – biochemical, FP and AlphaScreen panel, dose response (AID 651650)). Conditions: NRP-1 b1b2 / RPARPAR peptide binding, FP or AlphaScreen; run 1, at 100 µM (top of the series).
Neuropilin-1 (Homo sapiens), sequence (O14786 whole entry, looked up): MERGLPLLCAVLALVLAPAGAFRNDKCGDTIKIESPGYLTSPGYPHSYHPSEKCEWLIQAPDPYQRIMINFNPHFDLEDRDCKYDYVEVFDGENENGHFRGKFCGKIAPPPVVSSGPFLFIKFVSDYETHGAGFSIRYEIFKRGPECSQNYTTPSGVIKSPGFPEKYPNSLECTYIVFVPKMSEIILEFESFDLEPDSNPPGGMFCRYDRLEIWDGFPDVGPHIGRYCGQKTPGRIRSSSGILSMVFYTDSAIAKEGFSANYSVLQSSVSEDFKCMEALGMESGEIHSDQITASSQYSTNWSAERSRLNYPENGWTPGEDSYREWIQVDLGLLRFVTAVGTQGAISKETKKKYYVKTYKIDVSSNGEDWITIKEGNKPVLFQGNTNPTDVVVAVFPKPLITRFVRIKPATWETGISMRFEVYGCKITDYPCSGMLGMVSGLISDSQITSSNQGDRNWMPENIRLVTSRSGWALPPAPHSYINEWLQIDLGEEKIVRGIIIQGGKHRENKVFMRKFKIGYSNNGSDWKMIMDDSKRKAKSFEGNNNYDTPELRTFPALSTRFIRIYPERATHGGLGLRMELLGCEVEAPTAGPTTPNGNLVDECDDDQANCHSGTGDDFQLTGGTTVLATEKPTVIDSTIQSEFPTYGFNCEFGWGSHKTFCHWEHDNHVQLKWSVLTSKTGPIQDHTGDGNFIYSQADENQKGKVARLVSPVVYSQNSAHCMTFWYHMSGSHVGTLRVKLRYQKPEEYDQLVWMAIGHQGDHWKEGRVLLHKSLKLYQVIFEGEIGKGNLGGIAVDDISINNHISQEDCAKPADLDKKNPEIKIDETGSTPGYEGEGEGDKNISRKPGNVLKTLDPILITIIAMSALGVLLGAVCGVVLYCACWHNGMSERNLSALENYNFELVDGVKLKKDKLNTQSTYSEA

Row | SMILES | inhibition [%]
1 | CC(=O)C(=Cc1ccc(Cl)cc1)C(=O)c1ccccc1 | 27.1
2 | Cn1c(=O)c2c(nc(OCc3cccnc3)n2Cc2ccccc2)n(C)c1=O | 66.1
3 | CCO[C@@H]1OC(C(=O)NCc2ccccc2)=C[C@H](c2ccc(Br)cc2)[C@H]1CCCO | 102
4 | COC(=O)c1cccc(NC(=S)NCCC2=CCCCC2)c1 | 4.3
5 | CC(/C=C/c1ccccc1)=N\NC(=O)CCc1ccccc1 | 19.2
6 | CCOc1ccc(-n2c(Cc3cc(=O)[nH]c(=O)[nH]3)nnc2SC(C)C)cc1 | 59.6
7 | C[C@@H]1CC=C[C@H]2[C@H]1C(=O)N(Cc1ccccc1)[C@H]2c1ccc(/C=C/c2ccccc2)cc1F | 48.3
8 | O=c1c2ccccc2nc2n1C(CSc1ccc(F)cc1)CS2 (centres undefined) | 101
9 | COc1cc(OC)nc(NC(=O)COC(=O)c2cccc(Cl)c2)n1 | 98.8
10 | Cn1c(=NC(=O)COc2ccccc2)sc2ccccc21 | -1.2
11 | CCCc1c(C)nc(N2CCN(c3ccccc3OC)CC2)[nH]c1=O | 37.3
12 | CCC1Nc2ncnc(N3CCCCC3)c2N(Cc2ccc(C)cc2)C1=O (centres undefined) | 18.8
13 | CNc1nc(-c2ccc3c(c2)CCN3C(=O)c2ccccc2F)cs1 | 14.5
14 | NC(N)=NCCC[C@H](NC(=O)OCc1ccccc1)C(=O)O | 17.2
15 | COc1ccc(-c2csc(Nc3cccnc3)n2)cc1 | 47.6
16 | Cc1ccc(-n2c(-c3ccco3)nc3c(cnn3-c3ccc(C)cc3)c2=O)cc1 | 50.3
17 | C=C1CCN([C@@H](CC(C)C)C(=O)NCCC(C)C)S(=O)(=O)c2ccccc21 | 35.9
18 | C=C(C)COc1ccc(-c2[nH]ncc2-c2ccccc2)c(O)c1 | 16.9
19 | COc1cc(C(=O)Nc2cc3c(cc2N2CCCCC2)n(C)c(=O)n3C)cc(OC)c1OC | 57.1
20 | CCOC(=O)C1=CCN(S(=O)(=O)c2ccccc2Br)C1c1ccccc1 (centres undefined) | 35.1

Row | SMILES | inhibition [%]
21 | CC(C)(C)OC(=O)N1CCC(NC(=O)c2nc[nH]c2C(=O)N2CCc3ccccc3C2)CC1 | 25.2
22 | O=C(NCCN1CCN(C(=O)c2cccc(OC(F)F)c2)CC1)c1cccc(OC(F)F)c1 | 0.403
23 | Cc1cccc(C)c1Nc1nnc(SCC(=O)Nc2cc(S(=O)(=O)N3CCCCC3)ccc2Cl)s1 | -15.9
24 | Cc1cc(S(=O)(=O)NC2CCCCC2)ccc1OCC(=O)N1CCOCC1 | 97.6
25 | CCOC(=O)N1CCN(C(=O)c2cc3n(n2)C(C(F)(F)F)CC(c2ccc4c(c2)OCO4)N3)CC1 (centres undefined) | 30.7
26 | CCn1c(SCC(=O)c2ccccc2)nnc1-c1cccs1 | 45.2
27 | Cc1ccc(S(=O)(=O)N2[C@@H](c3ccc(Cl)cc3)C(C(=O)OC(C)(C)C)=CC[C@H]2c2ccc(Cl)c(Cl)c2)cc1 | 72.6
28 | Cc1ccc(C(=O)Nc2nnc([C@H]3C[C@H](O)[C@@H](CO)O3)s2)cc1 | 25.4
29 | Cc1ccccc1-c1cnc(C(O)c2ccc(F)c(F)c2)[nH]1 (centres undefined) | 43.1
30 | CCn1ncc(Br)c1C(=O)N(C)C12CC3CC(CC(C3)C1)C2 | 41.8
31 | CCOc1ccc(S(=O)(=O)N2CCN(C(=O)c3sccc3C)CC2)cc1 | 101
32 | O=C(/C=C/c1ccco1)N/C(=C\c1ccccc1)C(=O)NCCc1nc2ccccc2[nH]1 | 11.8
33 | COc1ccc([C@H]2/C=C\CN(C(=O)C3CC3)[C@@H](C)C(=O)N2Cc2ccc(F)cc2)cc1 | 30.1
34 | OCCCc1n[nH]c(=S)n1-c1ccccc1 | 31.2
35 | Cc1ccc(C)c(-n2c(SCC(=O)NC(C(=O)O)C(C)C)nnc2-c2cccc(Cl)c2)c1 (centres undefined) | 46.2
36 | CC(Nc1nc(-c2ccc(F)cc2)cs1)c1nc2cc(C(F)(F)F)ccc2n1CCOCCO (centres undefined) | 43.3
37 | CN(C)/N=C/c1ccc(Sc2ccc([N+](=O)[O-])cc2[N+](=O)[O-])o1 | 55.1
38 | OCCNc1ncnc2ccc(Br)cc12 | 66.8
39 | O=C(O)CCCC(=O)N1CCc2cc(S(=O)(=O)N3CCc4ccccc43)ccc21 | -2.42
